KB-V1 MDR tox: KB-V1 MDR subline cytotoxicity; KB-V1 MDR cells viability, CellTiter-Glo, 72 h; Potency, µM (titrated, usually from 46.1 µM), actives largely listed as cytotoxic; 400,000 compounds, 3.4% hits; AID 1347076; also: nearly all actives have a fitted effect of over 60% in size
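Drug-selected KB-V1 cells, grown in DMEM lacking phenol red with 10% FBS, receive compound titrations; after three days at 37 degrees C, surviving cell ATP is quantified by CellTiter-Glo luminescence and responses normalized and curve-fitted.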
SW480 rereplic: inducers of DNA re-replication in SW480 colon cancer cells; SW480 DNA re-replication, Hoechst DNA content imaging, 48 h; Potency, µM (series often up to 46.1 µM), usual class: activators; 340,000 compounds, 1.8% hits; AID 624297; also: nearly all actives have a fitted effect of over 55% in size
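Readout is total intensity of Hoechst-stained nuclei, excited at 405 nm and collected at 500-530 nm. Compound treatment lasted 48 hr at 37 C in 5% CO2 before staining.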
KCNH2 3.1 inh: inhibitors of human KCNH2 3.1 potassium channel isoform. 340,000 compounds, 0.95% hits. activity change, % (tested at about 1.8 µM). U2OS KCNH2 3.1, thallium flux FluxOr; hits give low values;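 active = maximum activity change below -70%; inconclusive = maximum activity change from -70% to -50%; inactive = maximum activity change above -50%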;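 also: thallium influx rate constant from kinetic fluorescence after stimulation buffer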
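FluxOr-based Tl+ influx in U2OS cells transduced with KCNH2 3.1 virus; rate constants normalized to DMSO controls.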
KCNH2 WT inh: KCNH2 (human, wildtype) channel inhibition. Q12809. U2OS, BacMam KCNH2, thallium flux FluxOr; hits give low values. activity change, % at 1.84 µM. 340,000 compounds, 0.37% hits;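 active = maximum activity change below -70%; inconclusive = maximum activity change between -70% and -50%; inactive = maximum activity change above -50%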
Target sequence (Q12809 whole entry, looked up): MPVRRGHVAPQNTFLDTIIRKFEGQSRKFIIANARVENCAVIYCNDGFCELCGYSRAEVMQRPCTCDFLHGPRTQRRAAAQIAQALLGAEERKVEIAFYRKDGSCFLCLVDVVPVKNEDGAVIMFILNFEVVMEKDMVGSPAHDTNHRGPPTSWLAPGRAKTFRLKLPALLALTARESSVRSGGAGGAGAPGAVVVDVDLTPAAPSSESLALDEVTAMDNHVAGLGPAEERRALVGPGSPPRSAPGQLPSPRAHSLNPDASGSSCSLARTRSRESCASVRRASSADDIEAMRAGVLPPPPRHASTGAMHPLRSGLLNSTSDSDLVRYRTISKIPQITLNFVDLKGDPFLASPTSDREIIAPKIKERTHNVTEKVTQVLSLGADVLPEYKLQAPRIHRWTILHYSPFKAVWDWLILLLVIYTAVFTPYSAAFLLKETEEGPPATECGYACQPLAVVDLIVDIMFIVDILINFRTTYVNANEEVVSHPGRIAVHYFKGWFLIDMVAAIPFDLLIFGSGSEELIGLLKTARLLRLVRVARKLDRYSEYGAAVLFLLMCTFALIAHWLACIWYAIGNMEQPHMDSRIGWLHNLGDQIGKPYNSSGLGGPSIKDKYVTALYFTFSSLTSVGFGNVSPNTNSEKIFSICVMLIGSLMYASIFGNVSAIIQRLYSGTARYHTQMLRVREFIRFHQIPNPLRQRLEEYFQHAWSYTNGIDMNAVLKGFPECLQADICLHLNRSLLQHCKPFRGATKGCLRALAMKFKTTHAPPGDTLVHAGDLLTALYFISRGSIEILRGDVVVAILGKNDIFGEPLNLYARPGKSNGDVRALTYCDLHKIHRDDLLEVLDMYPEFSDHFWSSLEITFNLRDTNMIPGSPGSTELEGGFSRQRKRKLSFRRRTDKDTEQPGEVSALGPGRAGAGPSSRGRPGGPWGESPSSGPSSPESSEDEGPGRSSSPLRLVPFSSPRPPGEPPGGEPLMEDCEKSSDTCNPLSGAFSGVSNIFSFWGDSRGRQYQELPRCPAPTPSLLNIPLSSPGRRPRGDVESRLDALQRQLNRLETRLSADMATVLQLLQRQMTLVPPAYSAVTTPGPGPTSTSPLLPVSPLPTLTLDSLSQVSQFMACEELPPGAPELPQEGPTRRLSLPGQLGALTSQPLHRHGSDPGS
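U2OS cells transduced with wild-type KCNH2 virus are loaded with FluxOr dye for 45 min, and thallium flux is measured in kinetic reads before and after stimulation buffer. Rate constants are normalized to DMSO controls.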
MCF10A rerep: induces DNA re-replication in MCF 10a normal breast cells; MCF 10A DNA re-replication, Hoechst nuclear intensity, 48 h; Potency, µM (series often up to 46.1 µM), hits mostly activators; 350,000 compounds, 2.9% hits; AID 624296; also: nearly all actives have a fitted effect of over 50% in size
KB-3-1 cytotox: kills parental KB-3-1 adenocarcinoma cells; KB-3-1 viability, CellTiter-Glo ATP luminescence, 72 h; AID 1347075; 400,000 compounds, 1.4% hits; Potency, µM (highest dose often 46.1 µM), actives largely listed as cytotoxic; also: nearly all actives have a fitted effect of over 60% in size
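Using CellTiter-Glo luminescence, growth of non-resistant KB-3-1 adenocarcinoma cells is assessed 72 h after pin-tool compound addition at 37 °C. Normalized responses across the concentration series yield fitted curves.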
A number is an active result; . = inactive; ? = inconclusive; / = no result given; ! = a repeat was not active; [ ] = another dose, or the depositor's remark. Sampled rows, rich in hits. Any-hit rate of the full collection: about 7.6%. Unless noted, calls follow the shape of the dose curve; as a rule, active = well fitted curve in the direction sought with a large enough effect; inconclusive = small, poorly fitted or top-dose-only effect, or another doubt; inactive = no such curve, though single readings can be large; an effect the other way counts as inactive or inconclusive.

SMILES	KB-V1 MDR tox	SW480 rereplic	KCNH2 3.1 inh	KCNH2 WT inh	MCF10A rerep	KB-3-1 cytotox
COc1ccc(-c2nn(-c3ccccc3)cc2/C=N/NC(N)=S)cc1OC	?	2.1µM	.	.	1.6µM	.
CN(Cc1ccccc1)C(=S)NC(=O)c1ccc(-c2ccccc2)cc1	.	.	.	.	.	.
O=C(Cc1ccccc1)Nc1sc2c(c1C(=O)Nc1ccccc1)CCCCC2	.	/	/	/	/	.
COc1ccc(/C=C2/SC(=S)N(Cc3ccccc3)C2=O)cc1O	.	.	.	.	?	.
CCN(Cc1ccccc1)C(=S)Nc1cc(C(=O)OC)ccc1C(=O)OC	15µM	.	.	.	.	.
COc1ccnc(Oc2ccc(F)cc2)c1C(=O)N/C=N/OCc1ccc(Cl)cc1Cl	?	2.3µM	.	.	?	.
CCOC(=O)C1CCN(C(=O)c2ccc(N(C)S(C)(=O)=O)cc2)CC1	.	.	.	.	.	.
CSc1ccccc1NC(=O)Nc1cccc(Cl)c1Cl	?	.	.	.	23µM	.
C/C(=N\NC(=O)c1c[nH]c2ccccc12)c1ccccn1	.	.	.	.	.	?
CCOC(=O)c1ccc(N=c2sc(C(=O)OC)cc(=O)n2-c2ccc(C(=O)OCC)cc2)cc1	?	?	.	.	?	?
Cc1nc(C(F)(F)F)ccc1C(=O)N1CCCC1(C)C(=O)NCC(C)C (configuration not stated)	.	/	/	/	/	.
O=C(Nc1cccc(S(=O)(=O)N2CCOCC2)c1)c1ccc(Cl)c([N+](=O)[O-])c1	.	16.4µM	.	.	9.2µM	.
CC(C)(C)c1ccc2c(c1)N(CC(=O)N1CCOCC1)C(=O)CO2	.	.	.	.	.	.
CCOC(=O)N1CCN(C(=O)COc2ccc(Br)cc2Cl)CC1	7.31µM	.	.	.	.	.
CCCN(CC1CC1)C(=O)CCc1nnc(CCc2c[nH]c3ccccc23)o1	.	.	-98	.	.	.
Cc1cccc(-c2n[nH]c(=S)n2C)c1	21µM	.	.	.	.	?
COCCOC(=O)C1=C(C)NC(SCC(=O)NC(C)(C)C)=C(C#N)C1c1ccco1 (configuration not stated)	?	.	.	.	?	.
CCN(CC)c1cc(C)c2cc(NC(=O)c3ccccc3OC)ccc2n1	?	?	.	.	?	18µM!
CN1CCN(c2cccc(Nc3nn4c(=O)c5ccc(C(F)(F)F)cc5nc4s3)c2)CC1	.	/	/	/	/	.
CCOC(=O)c1sc2nc(C)nc(N3CCN(c4ncccn4)CC3)c2c1C	.	.	.	.	.	.
Cn1nnnc1Sc1ncnc2scc(-c3cccs3)c12	?	?	/	/	10.3µM	?
CC1CCCN(C(=O)COC(=O)c2cccc(NS(=O)(=O)c3ccccc3)c2)C1 (configuration not stated)	.	.	.	.	.	.
CCc1cccc2c(C(=O)CCl)c[nH]c12	.	?	/	.	23.1µM	.
O=C(CCc1nnc(Cc2ccc3c(c2)OCO3)o1)NC(c1ccccn1)C(F)(F)F (configuration not stated)	?	.	.	.	.	.
CCc1ccccc1NC(=O)Cn1c(=O)n(CCCS(=O)(=O)C2CCCCC2)c(=O)c2ccccc21	.	/	/	/	/	.
SMILES	KB-V1 MDR tox	SW480 rereplic	KCNH2 3.1 inh	KCNH2 WT inh	MCF10A rerep	KB-3-1 cytotox
CCN(CC)C(=O)CSc1nc2ccccc2c(=O)n1CC	.	.	.	.	.	.
CCCCCn1c(N)c(-c2nc3ccccc3s2)c2c([N+](=O)[O-])nn(CC)c(=O)c21	18µM	.	.	.	2.9µM	.
Cc1ccc(C)c(-n2cc(-c3ccc(Cl)cc3)nc2SCC(=O)NC2CCS(=O)(=O)C2)c1 (configuration not stated)	.	/	.	.	.	.
Cc1cc(NC(=O)/C=C/c2cccc(Cl)c2)n(-c2nc3ccccc3[nH]2)n1	?	?	.	.	21µM	?
COC(=O)c1c(SC)nc2ccccc2c1OCc1ccc(C)cc1C	.	/	/	/	/	.
Cc1ccccc1-n1nc2c(c1NC(=O)c1ccc3c(c1)OCO3)CS(=O)(=O)C2	.	.	.	.	.	.
O=C(CN1C(=O)C2(SCC(=O)N2c2ccc(Cl)cc2)c2ccccc21)NCCc1ccccc1 (configuration not stated)	.	/	/	/	/	.
Nc1cc(OC(=O)c2cccs2)nn1S(=O)(=O)c1ccc(F)cc1	.	.	-212.4	.	.	.
CN1C(=O)C(CC(=O)Nc2ccc(Cl)cc2)N(Cc2ccco2)C1=S (configuration not stated)	.	.	.	/	21µM	.
CCOC(=O)CSc1ccc(-c2nc3cc(C)c(C)cc3[nH]2)cn1	.	.	.	.	.	.
O=C(Nc1nc(-c2ccccn2)cs1)c1ccc(Br)s1	1.3µM	2.1µM	.	.	26µM	.
CSCC[C@H](CO)NC(=O)[C@H]1O[C@@H](n2cnc3c(N)ncnc32)[C@H](O)[C@@H]1O	.	/	/	/	/	.
COc1cccc(C(=O)SC2=NCCS2)c1	.	.	.	.	15µM	.
C=CCC[C@@H](Cc1ccc(F)cc1)C(=O)OC[C@H](Cc1c[nH]c2ccccc12)NC(=O)[C@@H](CC=C)CC(=O)N[C@@H](CO)Cc1ccccc1	?	?	.	.	?	.
COc1cc(/C=N/OCC(=O)NC23CC4CC(CC(C4)C2)C3)ccc1OCc1ccccc1	?	?	.	.	21µM	?
COc1ccc2c(c1)-c1c(ssc1=S)C(C)(C)N2S(=O)(=O)c1ccc(C)cc1	5.8µM	7.31µM	.	.	5.17µM	?
O=C(NC1CCCC1)C(c1ccsc1)N(C(=O)Cc1cccs1)c1ccc(F)cc1 (configuration not stated)	.	.	-76	.	?	.
O=C(Nc1ccc(Cl)c(-c2nc3cc(Cl)ccc3o2)c1)c1cc([N+](=O)[O-])ccc1N1CCOCC1	.	/	/	/	/	.
CCCCn1c(=NC(=O)c2ccc3c(c2)OCO3)c(C#N)cc2c(=O)n3cccc(C)c3nc21	?	?	.	.	?	?
Cc1noc(C)c1S(=O)(=O)N1CCN(c2ccccc2Cl)CC1	.	.	.	.	.	.
COc1ccc(-c2nc(N3CCCCCC3)sc2C(=O)c2ccccc2)cc1	.	.	.	.	15µM	.
CC(O)c1nc2ccccc2n1CC(=O)N1CCN(c2ccccc2)CC1 (configuration not stated)	.	.	.	.	.	.
COc1ccc(NC(=O)CCNC(=O)c2ccc([N+](=O)[O-])cc2)cc1S(=O)(=O)N1CCCCC1	.	.	.	.	.	.
